From PubChem BioAssay (NCI) come the findings set out here.

Compounds without any hit were thinned out: in the full panel of roughly 83,000, 20% have a hit.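 Plates (96-well) were seeded with cells, treated with compound at one concentration, and incubated for 48 hours before percent growth was determined.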 A number with no mark means an inactive call. Activity calls are given as the source filed them. Rule for the calls: active = growth percent below 10; inactive = the rest.

What all share (assay): NCI-60 one-dose screen, 48 h (100 = growth as untreated, 0 = no growth, -100 = all killed)
One experiment deals with RPMI-8226 leukemia. Conditions: 10 µM unless noted.
The test system of another experiment is OVCAR-8 ovarian. Conditions: 10 µM unless noted.
The next experiment deals with OVCAR-5 ovarian. Conditions: 10 µM unless noted.
In a further experiment the test system is OVCAR-4 ovarian. Particulars: 10 µM unless noted.
The test system of another experiment is SK-OV-3 ovarian. Particulars: 10 µM unless noted.
The next experiment relates to IGROV1 ovarian. Conditions: 10 µM unless noted.
Another experiment concerns OVCAR-3 ovarian. Conditions: 10 µM unless noted.
A further experiment deals with HS 578T breast. Particulars: 10 µM.
The next experiment concerns NCI/ADR-RES ovarian. Conditions: 10 µM unless noted.
The test system of the next experiment is BT-549 breast. Particulars: 10 µM unless noted.
Another experiment deals with MDA-MB-435 melanoma. Particulars: 10 µM unless noted.
The test system of the next experiment is SW-620 colon. Conditions: 10 µM unless noted.
The test system of the next experiment is MCF7 breast. Particulars: 10 µM unless noted.
For a further experiment, the system named is HCT-116 colon. Conditions: 10 µM unless noted.
The subject of another experiment is HCC-2998 colon. Conditions: 10 µM unless noted.
The next experiment concerns KM12 colon. Particulars: 10 µM unless noted.
The subject of a further experiment is T-47D breast. Conditions: 10 µM unless noted.

For `ClCc1cccc(CSc2ncnc3c2ncn3Cc2cccc(CCl)c2)c1`, the growth was -10.6% (active) in the experiment on RPMI-8226 leukemia; -16.4% (active) in the experiment on OVCAR-8 ovarian; 116% in the experiment on OVCAR-5 ovarian; 8.74% (active) with OVCAR-4 ovarian; 65.5% in the experiment on SK-OV-3 ovarian; 14% with IGROV1 ovarian. The growth in the experiment on OVCAR-3 ovarian is 28.4%; in the experiment on HS 578T breast, 47.7%; in the experiment with NCI/ADR-RES ovarian it was -6.49% (active); in the experiment on BT-549 breast it was -69.6% (active); with MDA-MB-435 melanoma, 9.56% (active); with SW-620 colon, -45.6% (active). In addition, the growth was 13.3% in the experiment with MCF7 breast, -79.6% (active) with HCT-116 colon, -71.7% (active) in the experiment with HCC-2998 colon and 57.9% in the experiment with KM12 colon.

Turning to `C=CCOc1c(Br)cc(Br)cc1Br`, the growth in the experiment with RPMI-8226 leukemia is 38.7%; in the experiment with OVCAR-8 ovarian it was 74.3%; in the experiment with OVCAR-5 ovarian it was 76.2%; in the experiment on SK-OV-3 ovarian, 64.9%; in the experiment on IGROV1 ovarian, 30%; in the experiment on HS 578T breast, 42.2%. Moreover, the growth in the experiment with NCI/ADR-RES ovarian is 63.7%; in the experiment with T-47D breast, 65.1%; in the experiment on BT-549 breast, 67.4%; with MDA-MB-435 melanoma, 27.2%; with SW-620 colon, 76.1%; in the experiment on MCF7 breast, 40.5%. Moreover, the growth was 95.1% with HCC-2998 colon and 84.8% in the experiment with KM12 colon.

On to `COc1ccc(C2CC(c3cccc(Nc4ccnc5cc(Cl)ccc45)c3)=NN2c2ccc(Cl)cc2)cc1` (configuration not stated), for which the growth was 42.6% in the experiment with RPMI-8226 leukemia; 56.6% with OVCAR-8 ovarian; 84.4% in the experiment on OVCAR-5 ovarian; 95.9% in the experiment on OVCAR-4 ovarian; 94.7% with SK-OV-3 ovarian; 99.1% with IGROV1 ovarian. In addition, the growth in the experiment with OVCAR-3 ovarian is 74.2%; in the experiment on HS 578T breast, 90.5%; in the experiment with T-47D breast it was 40.6%; with BT-549 breast, 56.7%; with MDA-MB-435 melanoma, 30.6%; in the experiment on SW-620 colon it was 30.7%. For the same molecule, the growth in the experiment with MCF7 breast was 65%; with HCT-116 colon, 66.3%; with HCC-2998 colon, 7.59% (active); in the experiment with KM12 colon it was 22.2%.

On to `CCOc1c(C#N)c2c(N)ncnc2n1C1OC(CO)C(O)C1O` (configuration not stated), for which the growth in the experiment with OVCAR-8 ovarian is 89.6%; with OVCAR-5 ovarian, 83.6%; in the experiment on OVCAR-4 ovarian, 56.1%; with SK-OV-3 ovarian, 52.9%; in the experiment on IGROV1 ovarian, -57.7% (active); with OVCAR-3 ovarian it was -41.4% (active). Also, the growth is 50.9% in the experiment on HS 578T breast; 62.4% in the experiment with NCI/ADR-RES ovarian; 15.4% in the experiment with T-47D breast; 18.1% in the experiment with MDA-MB-435 melanoma; 4.66% (active) with SW-620 colon; -3.56% (active) in the experiment on MCF7 breast. In addition, the growth in the experiment with HCT-116 colon is 3.41% (active); in the experiment on HCC-2998 colon it was 84.1%; with KM12 colon, 10.6%.

`CN1CCN(c2ccc(N3Cc4ccccc4OC4=C3C(=O)c3c(O)ccc(O)c3C4=O)cn2)CC1`: the growth was -7.62% (active) with RPMI-8226 leukemia; 2.15% (active) in the experiment with OVCAR-8 ovarian; -97.2% (active) in the experiment with OVCAR-4 ovarian; 26% in the experiment with SK-OV-3 ovarian; -59.3% (active) with IGROV1 ovarian; -99.6% (active) in the experiment with OVCAR-3 ovarian. For the same molecule, the growth with HS 578T breast is 23.5%; in the experiment on NCI/ADR-RES ovarian, 5.09% (active); with T-47D breast, -32.7% (active); in the experiment with BT-549 breast, -78.8% (active); in the experiment with MDA-MB-435 melanoma, 0.932% (active); in the experiment on SW-620 colon it was -61.1% (active). In addition, the growth is -39.2% (active) in the experiment with MCF7 breast, -80.9% (active) with HCT-116 colon, -65.8% (active) with HCC-2998 colon and -53.2% (active) with KM12 colon.

For `O=C(O)Cn1ccc2ccccc21`, the growth was 92.6% in the experiment with OVCAR-8 ovarian; 100% in the experiment on OVCAR-5 ovarian; 134% in the experiment on SK-OV-3 ovarian; -6.06% (active) with IGROV1 ovarian; 104% in the experiment with OVCAR-3 ovarian; 108% in the experiment on HS 578T breast. For the same molecule, the growth with NCI/ADR-RES ovarian is 103%; with T-47D breast, 135%; in the experiment on MDA-MB-435 melanoma, 108%; with SW-620 colon it was 99.1%; with MCF7 breast, 96.4%; in the experiment with HCT-116 colon, 96.9%. Further, the figures for the growth with HCC-2998 colon and with KM12 colon were 104% and 109%, respectively.

As to `O=[N+]([O-])c1cc(F)c2cccnc2c1O`, the growth is 88.8% in the experiment with OVCAR-8 ovarian; 105% in the experiment on OVCAR-5 ovarian; 102% in the experiment on OVCAR-4 ovarian; 97.4% with SK-OV-3 ovarian; 3.74% (active) in the experiment on IGROV1 ovarian; 111% with OVCAR-3 ovarian. The growth was 105% with HS 578T breast; 92.9% in the experiment with NCI/ADR-RES ovarian; 99.5% in the experiment on T-47D breast; 102% in the experiment with MDA-MB-435 melanoma; 87.4% with SW-620 colon; 94.7% in the experiment on MCF7 breast. Besides, the growth in the experiment with HCT-116 colon was 95.8%; with HCC-2998 colon, 96.2%; in the experiment on KM12 colon, 111%.

As to `Nc1cc2nc3ccccc3oc-2cc1=O`, the growth in the experiment on OVCAR-8 ovarian was 58.4%; in the experiment with OVCAR-5 ovarian, 81.6%; with SK-OV-3 ovarian, 92.4%; with OVCAR-3 ovarian it was 10.1%; in the experiment on HS 578T breast it was -38.3% (active); in the experiment on NCI/ADR-RES ovarian, 60.6%. Also, the growth was 69.9% with T-47D breast; -47.1% (active) in the experiment with BT-549 breast; -88% (active) with MDA-MB-435 melanoma; 11.6% with SW-620 colon; 9.47% (active) with MCF7 breast; 32.4% in the experiment with KM12 colon.

Regarding `SCc1ccc(CS)cc1`, the growth in the experiment with RPMI-8226 leukemia was 103%; in the experiment on OVCAR-8 ovarian, 98.4%; in the experiment on OVCAR-4 ovarian, 101%; in the experiment with SK-OV-3 ovarian, 104%; in the experiment with IGROV1 ovarian, 105%; in the experiment on OVCAR-3 ovarian it was 115%. Moreover, the growth in the experiment on NCI/ADR-RES ovarian is 109%; with T-47D breast, 101%; in the experiment with BT-549 breast it was 92.3%; with MDA-MB-435 melanoma it was 111%; in the experiment with SW-620 colon, 102%; with HCT-116 colon, 100%. Moreover, the results for the growth in the experiment on HCC-2998 colon and in the experiment on KM12 colon were 101% and 114%, respectively.

Take `CC(=O)[C@@]1(O)[C@H](C)C[C@H]2[C@@H]3C=C(C)C4=Cc5c(cnn5-c5ccccc5)C[C@]4(C)[C@H]3[C@@H](O)C[C@@]21C`: the growth in the experiment with OVCAR-8 ovarian was 37.3%; in the experiment on OVCAR-5 ovarian, 40.6%; in the experiment with OVCAR-4 ovarian, 56.5%; in the experiment with SK-OV-3 ovarian, 38.7%; in the experiment with IGROV1 ovarian it was -16.8% (active); with OVCAR-3 ovarian it was 8.02% (active). In addition, the growth in the experiment on HS 578T breast is 5.32% (active); in the experiment on NCI/ADR-RES ovarian, 27.1%; in the experiment on T-47D breast, 44.4%; with MDA-MB-435 melanoma it was 37.7%; in the experiment with SW-620 colon it was -59.9% (active); in the experiment on MCF7 breast it was 15.5%. Besides, the growth with HCT-116 colon was 14.4%; in the experiment with HCC-2998 colon, 19.8%; in the experiment on KM12 colon it was -45% (active).
